Entries with a potency or affinity are not part of this list.
Biological target: T1, Ubiquitin-activating enzyme e1, putative (Leishmania donovani (strain BPK282A1)) (UniProt E9BSI1)
T1 sequence (whole entry): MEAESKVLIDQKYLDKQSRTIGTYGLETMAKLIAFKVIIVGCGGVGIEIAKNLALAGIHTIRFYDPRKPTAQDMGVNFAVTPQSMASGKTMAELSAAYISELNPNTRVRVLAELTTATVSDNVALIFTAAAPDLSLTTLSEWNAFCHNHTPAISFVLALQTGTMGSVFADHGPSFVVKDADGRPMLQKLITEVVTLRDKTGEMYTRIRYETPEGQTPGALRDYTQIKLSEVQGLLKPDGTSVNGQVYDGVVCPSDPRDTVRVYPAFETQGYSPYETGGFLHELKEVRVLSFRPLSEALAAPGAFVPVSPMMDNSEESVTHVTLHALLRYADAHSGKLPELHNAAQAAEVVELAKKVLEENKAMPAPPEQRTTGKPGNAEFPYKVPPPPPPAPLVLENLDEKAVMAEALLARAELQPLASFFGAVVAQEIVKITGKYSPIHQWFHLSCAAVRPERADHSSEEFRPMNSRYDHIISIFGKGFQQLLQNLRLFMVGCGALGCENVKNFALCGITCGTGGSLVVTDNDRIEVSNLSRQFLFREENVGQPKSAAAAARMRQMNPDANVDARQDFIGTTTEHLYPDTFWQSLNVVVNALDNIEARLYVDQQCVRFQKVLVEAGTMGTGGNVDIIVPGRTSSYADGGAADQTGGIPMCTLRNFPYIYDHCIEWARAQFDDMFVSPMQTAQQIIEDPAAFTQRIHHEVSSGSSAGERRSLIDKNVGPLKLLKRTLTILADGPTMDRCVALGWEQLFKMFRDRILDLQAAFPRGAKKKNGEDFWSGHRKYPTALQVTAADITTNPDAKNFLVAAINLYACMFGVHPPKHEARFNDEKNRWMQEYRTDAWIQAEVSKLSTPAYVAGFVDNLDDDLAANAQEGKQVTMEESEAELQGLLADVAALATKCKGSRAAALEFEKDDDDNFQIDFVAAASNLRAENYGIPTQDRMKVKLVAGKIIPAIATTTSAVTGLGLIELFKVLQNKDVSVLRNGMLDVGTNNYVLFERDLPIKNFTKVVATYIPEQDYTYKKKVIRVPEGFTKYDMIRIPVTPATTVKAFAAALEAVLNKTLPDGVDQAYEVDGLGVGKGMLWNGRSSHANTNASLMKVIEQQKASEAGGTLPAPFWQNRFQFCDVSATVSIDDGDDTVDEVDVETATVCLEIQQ
Assay: Leishmania donovani Ubiquitin Activating Enzyme (LdE1)
Type: functional
Parameters: scale not given: direction of the effect not stated beside the values
Settings: 30 µM

SMILES | Percent Effect
c1cnn(CC2CCCCN2Cc2cn3ccsc3n2)c1 (stereo not given) | 10.3%
CN(Cc1nnc(-c2ccco2)o1)C1CCCN(c2cccnn2)C1 (stereo not given) | 10.3%
O=C(NCCn1nc2ccccn2c1=O)c1cccc2[nH]ncc12 | 20.5%
Cc1nc(CN2CCCC(CCc3c(F)cccc3F)C2)c[nH]1 (stereo not given) | -13.5%
CC(C)CN1C[C@@H]2CN(C(=O)[C@H]3CCCO3)C[C@@H]2C1=O | 16.9%
CC(NC(=O)NCCCn1cncn1)c1ccccc1Cl (stereo not given) | 10.7%
Cc1[nH]ccc1C(=O)N1CCCC(c2nccn2Cc2cscn2)C1 (stereo not given) | -5.41%
CCn1cc2c(n1)C(COC)CN(Cc1ccccn1)C2 (stereo not given) | 9.09%
O=C1CCCc2nccc(-c3ccccc3)c21 | 22.7%
c1ccc(OCc2nnc3n2CCN(CC2CCOCC2)C3)nc1 | 1.3%
CN(C)CC1CN(Cc2ccsc2)Cc2nccn2C1 (stereo not given) | 6.49%
CCOc1c(Cl)cccc1NCc1cc(C)on1 | 12.8%
O=C(NCc1cc[nH]n1)NCC(c1ccc(F)cc1)N1CCOCC1 (stereo not given) | 23.1%
CCc1nccn1C1CCCN(C(=O)c2csc(NC(C)=O)n2)C1 (stereo not given) | 15.6%
Cc1ccc(C(=O)N2CCC3(CC2)CCN(CCN(C)C)C3=O)cn1 | 6.49%
Cc1ccc(C(=O)N2CCN(Cc3ccsc3)CC2)n1C | 5.33%
CS(=O)(=O)NCc1cc2n(n1)CCCN(Cc1cccc(C#N)c1)C2 | 8.11%
O=C(NCC1CC1)C1CCC2(CCN(C(=O)c3ccccn3)CC2)O1 (stereo not given) | 1.3%
O=C(NCc1cc[nH]n1)N(CCCO)C1CCc2ccccc21 (stereo not given) | 8%
CCC(NC(=O)CC(F)(F)F)c1ccccc1OCC(=O)N1CCCC1 (stereo not given) | 15.4%

— ChEMBL document CHEMBL3988442, “University of Dundee, Small-Polar-MMV Screening Library” (2021)
